# Data: PubChem BioAssay (NCI)
# Compounds without any hit were thinned out: in the full panel of roughly 83,000, 20% have a hit.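 Compound tested at a single concentration for 48 hours in 96-well plates; a percent growth value below 10 was scored as active.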 Unmarked numbers belong to inactive results. The source made the active and inactive calls.
# Assays:
# Experiment in all cases: NCI-60 one-dose screen, 48 h (100 = growth as untreated, 0 = no growth, -100 = all killed)
# Details in all cases: 10 µM unless noted
# DU-145 prostate = system: DU-145 prostate
# K-562 leukemia = system: K-562 leukemia
# MALME-3M melanoma = system: MALME-3M melanoma
# MDA-MB-231 breast = system: MDA-MB-231 breast
# RXF 393 renal = system: RXF 393 renal
# SF-268 CNS = system: SF-268 CNS
# SF-295 CNS = system: SF-295 CNS
# SF-539 CNS = system: SF-539 CNS
# UACC-257 melanoma = system: UACC-257 melanoma
# M14 melanoma = system: M14 melanoma
Structure (SMILES),growth (DU-145 prostate),growth (K-562 leukemia),growth (MALME-3M melanoma),growth (MDA-MB-231 breast),growth (RXF 393 renal),growth (SF-268 CNS),growth (SF-295 CNS),growth (SF-539 CNS),growth (UACC-257 melanoma),growth (M14 melanoma)
O=C1Nc2ccccc2/C1=C/c1ccc(OCC(=O)c2ccccc2)cc1,99.5%,88.9%,98.4%,96.2%,101%,96.4%,107%,90.6%,105%,95.7%
C#C[C@]1(O)CC[C@H]2[C@@H]3CC=C4c5sc(Nc6cc(C)cc(C)c6)nc5CC[C@]4(C)[C@H]3CC[C@@]21C,45.4%,0.356% (active),-4.28% (active),33.5%,-77.2% (active),22.3%,-71.7% (active),-47.7% (active),16%,-60.2% (active)
C#Cc1nc(/C=C/C(=O)NO)cs1,-59.8% (active),10.2%,-30.5% (active),-48.6% (active),-68.9% (active),52.9%,46.3%,-87.3% (active),42.6%,70.3%
CCn1c2ccc(/C=N/N(C)S(=O)(=O)CCN(C)C)cc2c2cc(/C=N/N(C)S(=O)(=O)CCN(C)C)ccc21,77.3%,8.55% (active),62.7%,55%,46.9%,76.7%,80%,4.32% (active),92.8%,66%
Cc1[nH]c(C(=O)Nc2ccccc2OCc2cccc(C(=O)NC3CCNC3)c2)c(Cl)c1Cl (stereo not given),-84.8% (active),0.128% (active),74.2%,-57.8% (active),78.8%,74.8%,-85% (active),-75.6% (active),103%,24.1%
NS(=O)(=O)c1ccc(Nc2nc(Nc3ccccc3)nc(N3N=C(c4ccc(Cl)cc4)CC3c3ccc(Cl)cc3)n2)cc1 (stereo not given),50.4%,32.5%,42.5%,54.3%,-3.26% (active),59.4%,56.7%,58%,65.8%,34.6%
O=S(=O)(Oc1ccc(-c2cn3ccoc3n2)cc1)c1cccc(C(F)(F)F)c1,101%,101%,98.6%,102%,98.2%,102%,90.4%,94.3%,101%,105%
O=C(CSc1nnc(-c2ccc(Cl)cc2)n1-c1ccccc1)Nc1cccc(F)c1,58.1%,48%,52.7%,27%,25.6%,56.2%,9.38% (active),-1.04% (active),85.9%,62.9%
